Screening results (PubChem)
Hits are enriched below; roughly 2.5% of the tested compounds scored in any of these assays.
MEKK3 PB1 HTS = modulators of MEKK3-MEK5 PB1 binding, primary screen, biochemical, wildtype MEKK3, multiplex bead flow cytometry, Alexa488-MEK5 | bead-based flow cytometry, Alexa488-MEK5 binding to MEKK3; actives lie on both sides; 0 = blocked by unlabeled MEK5, 100 = vehicle | binding response (% of control), % at 10 µM | actives 1.4% (n = 290,000) | AID 1529, 2009;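 active = binding response more than 3 SD above or below the average of its plate-row segment, actives on both sides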;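 note: Alexa488 bead fluorescence after subtracting the streptavidin-only scavenger bead signal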
MEKK2wt PB1 HTS = modulators of MEK5 binding to wildtype MEKK2, primary screen, biochemical, multiplex bead flow cytometry, Alexa488-MEK5. binding response (% of control), % at 10 µM. Alexa488-MEK5 binding to MEKK2 WT; actives lie on both sides. actives 1.1% (n = 290,000); in the data active = binding response below about 67% or above about 130%
Rce1 inhib = yeast Rce1p protease inhibitors, primary screen, biochemical, fluorescence, cell-free homogeneous | calls only | actives 0.27% (n = 290,000) | yeast membranes, quenched prenylated peptide cleavage fluorescence | AID 2563, 2010;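 active = fall in fluorescence gain of 50% or more versus controls, with final raw signal at or below 3038400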;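 note: plate controls were neutral control wells for no effect and wells lacking membranes for full effect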
Target sequence (Q03530 whole entry, looked up): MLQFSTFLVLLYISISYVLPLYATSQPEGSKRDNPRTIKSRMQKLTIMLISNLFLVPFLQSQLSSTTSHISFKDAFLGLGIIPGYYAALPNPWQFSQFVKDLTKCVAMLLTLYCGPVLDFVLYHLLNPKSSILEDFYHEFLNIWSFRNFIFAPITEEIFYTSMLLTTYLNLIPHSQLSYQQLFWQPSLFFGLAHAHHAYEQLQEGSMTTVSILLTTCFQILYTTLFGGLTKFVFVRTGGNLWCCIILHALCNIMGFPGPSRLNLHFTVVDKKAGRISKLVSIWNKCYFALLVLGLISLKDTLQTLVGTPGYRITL
MEKK2mut PB1 HTS = MEK5 binding signal on mutant MEKK2 PB1, primary screen, biochemical, multiplex bead flow cytometry, Alexa488-MEK5 | Alexa488-MEK5 binding to MEKK2 mutant | percent response, % at 10 µM | actives 0.35% (n = 290,000) | AID 1530, 2009; in the data active = percent response above about 24%, passing the limit was not always enough
UBC13 inh = UBC13 polyubiquitin chain formation inhibitors, primary screen, biochemical, TR-FRET, uHTS. Ubiquitin-conjugating enzyme E2 N (Homo sapiens), P61088. actives 0.47% (n = 330,000). inhibition, % at 20 µM. AID 485273, 2010; in the data active = inhibition above about 45%, passing the limit was not always enough
Target sequence (P61088 whole entry, looked up): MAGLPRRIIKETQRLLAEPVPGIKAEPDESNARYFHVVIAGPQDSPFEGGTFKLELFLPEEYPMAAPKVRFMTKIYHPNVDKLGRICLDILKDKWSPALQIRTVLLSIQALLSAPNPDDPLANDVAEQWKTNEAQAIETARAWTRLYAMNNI
MEKK2wt confirm = modulators of MEK5 binding to wildtype MEKK2, confirmation, biochemical, single concentration, multiplex bead flow cytometry | binding response (% of control), % at 10 µM | shares compounds with MEKK3 PB1 HTS | AID 1892, 2009 | Alexa488-MEK5 binding to MEKK2 WT; actives lie on both sides | actives 2.4% (n = 5,900); in the data active = binding response below about 16% or above about 210%; inactive = in between
MEKK2mut-MEK5 = mutant MEKK2 PB1-MEK5 binding signal retest – biochemical, single concentration, multiplex bead flow cytometry, confirmation; percent response, % at 10 µM; actives 2% (n = 5,900); shares compounds with MEKK3 PB1 HTS; Alexa488-MEK5 binding to MEKK2 mutant; in the data active = percent response mostly above about 71%, no sharp cut-off; inactive = mostly below about 38%;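 note: higher means compound restores mutant binding toward wildtype level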
MEKK3 confirm = MEKK3 wild-type PB1 binding to MEK5, inhibitors, confirmation, biochemical, bead multiplex flow cytometry, single concentration, wildtype; Alexa488-MEK5 binding to MEKK3; hits give low values; actives 1.8% (n = 5,900); binding response (% of control), % at 10 µM; shares compounds with MEKK3 PB1 HTS;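 active = binding response below 72% of control, or above a set upper limit, though filed actives all read lower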;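 note: 100% = DMSO only wells and 0% = binding blocked by excess unlabeled MEK5; lower values mean stronger disruption of MEK5 binding to MEKK3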
Active calls of the source: *; i = inactive; · = no result shown; [ ] = remark or other dose.

SMILES	MEKK3 PB1 HTS	MEKK2wt PB1 HTS	Rce1 inhib	MEKK2mut PB1 HTS	UBC13 inh	MEKK2wt confirm	MEKK2mut-MEK5	MEKK3 confirm
Cc1ccc(NC(=O)c2ccc(NCCc3ccccc3)c([N+](=O)[O-])c2)cc1F	107.0	5.0*[inhibitor]	i	5.0	-17.4	119.0	7.0	109.0
O=[N+]([O-])c1cccc(-n2nnnc2CN2CCCCCC2)c1	122.0*	124.0	i	5.0	0.2	105.0	-4.0	101.0
COCCOC(=O)c1c(NC(=O)CN2CCCc3ccccc32)sc(C(N)=O)c1C	107.0	98.0	i	11.0	14.9	·	·	·
CCc1ccc2nc(N(CCCN(C)C)C(=O)c3ccc(S(=O)(=O)N4CCCC4)cc3)sc2c1	106.0	135.0*	i	16.0	43.8	134.0	17.0	106.0
CCOC(=O)N1CCN(CC(=O)Nc2cc(OC)c(OC)cc2C#N)CC1	100.0	100.0	i	5.0	2.8	·	·	·
Cc1cccc(OCc2nnc(SCC(=O)NCCc3ccccc3)o2)c1	90.0	-7.0*[inhibitor]	i	-35.0	4.8	104.0	-1.0	103.0
CC(C)NCC(O)Cn1c2c(c3ccccc31)CCc1c-2cnn1-c1ccccc1 (stereo unspecified)	110.0	176.0*	i	30.0*	41.8	149.0	25.0	106.0
O=C(COC(=O)/C=C/c1cccs1)NC(=O)Cc1ccccc1	138.0*	112.0	i	-2.0	6.5	101.0	3.0	101.0
Cc1ccc(/C=N/Nc2cn[nH]c(=O)n2)o1	106.0	97.0	i	-9.0	-15.0	·	·	·
O=C(OCC(=O)N1CCN(C(=O)c2ccco2)CC1)c1ccc(Cl)cc1	·	·	·	·	2.8	·	·	·
CN(C)CCN=Cc1c(O)n(Cc2ccccc2)c(=O)c2ccccc12	106.0	118.0	i	1.0	-4.3	·	·	·
Cc1cccc(NS(=O)(=O)c2ccc(NC(=O)N3CCCCC3)cc2)c1	103.0	109.0	i	11.0	-2.9	·	·	·
CCCCc1ncc(CN2CCC(n3nccc3NC(=O)c3ccccc3Cl)CC2)[nH]1	91.0	106.0	i	-6.0	-0.1	·	·	·
COc1ccc(CNC(=O)CSc2nc3ccc(C)cc3[nH]2)cc1OC	101.0	100.0	i	2.0	0.7	·	·	·
CCc1ccc2nc(N(CCCN(C)C)C(=O)c3ccc(S(=O)(=O)N4CCCc5ccccc54)cc3)sc2c1	97.0	188.0*	i	32.0*	33.2	203.0	52.0	107.0
O=C(O)/C=C/c1coc2ccc(F)cc2c1=O	72.0*[inhibitor]	99.0	i	0.0	9.1	106.0	12.0	106.0
O=C(Nc1ccccc1)c1nsnc1C(=O)Nc1ccccc1	104.0	101.0	i	-3.0	8.7	·	·	·
CC1CCN(CCCNC(=O)CCNC(=O)Cn2cnc3ccccc3c2=O)CC1	104.0	108.0	i	10.0	6.6	·	·	·
O=C(c1ccc(Cl)c(S(=O)(=O)N2CCCCC2)c1)N1CCN(Cc2ccccc2)CC1	103.0	106.0	i	2.0	-3.5	·	·	·
CC(NC(=O)CNC(=O)c1cccs1)c1cccc(C(F)(F)F)c1 (stereo unspecified)	·	·	·	·	6.1	·	·	·
O=C(NCCCn1ccnc1)/C(=C/c1ccco1)NC(=O)c1ccco1	66.0*[inhibitor]	70.0	i	-11.0	1.5	101.0	2.0	105.0
COc1cc(C2Nc3ccccc3NC3=C2C(=O)CC(C)(C)C3)cc(OC)c1OC (stereo unspecified)	108.0	108.0	i	24.0*	-1.5	103.0	-5.0	100.0
